Experimental data reported in PubChem BioAssay (NCI).
The panel holds about 79,000 compounds, 15% with a hit somewhere; the sample as a whole holds those more often. Activity calls are given as the source filed them. Rule as the data show it: active = growth inhibition above about 70%; inactive = the rest.

Assay: NCI Yeast Anticancer Drug Screen. Data for the rad50 strain (AID 155);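 also: 0% = growth of vehicle-only cultures of the same strain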
Settings: S. cerevisiae rad50 strain growth inhibition; at 50.0 µM; stronger effect = higher value
Outline: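 DNA repair mutant yeast, compound exposure, growth read-out; inhibition is taken relative to vehicle.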

Row | Structure (SMILES) | growth inhibition
1 | CN(C)CCCN(c1nc2cc(Cl)ccc2o1)c1nc2cc(Cl)ccc2o1 | 33.7% (inactive)
2 | CC(C)=CCCC(C)C=O (stereo not given) | -11.6% (inactive)
3 | COc1ccc(Cc2coc3ccccc3c2=O)cc1 | 13.1% (inactive)
4 | O=C(NCCCl)Nc1cccc2c1CCC2 | -11.1% (inactive)
5 | COc1cccc(C2c3cc4c(cc3OC(C)(O)C2C)OCO4)c1OC (stereo not given) | 22.6% (inactive)

Assay: NCI Yeast Anticancer Drug Screen. Data for the mec2-1 strain (AID 157)
Settings: S. cerevisiae mec2-1 strain, at 50.0 µM, stronger effect = higher value
Outline: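 Growth inhibition is read against vehicle-treated controls after compound exposure of the mec2-1 yeast strain, which is defective in DNA damage repair or cell cycle control.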

Row | Structure (SMILES) | growth inhibition
6 | Cc1ccc(-c2nnc(C)o2)cc1 | -6.65% (inactive)
7 | CCCCCCCCOCCS(=O)(=O)O | -18.6% (inactive)
8 | CC(=O)NC(CSC1=C2NC(=O)\C=C/C=C/C=C\C(C)C(O)CC(=O)/C(C)=C\CC(O)/C=C/C(C)C(O)C(C)C=C(C)C(=O)c3c(O)c(C)cc(c3C1=O)C2=O)C(=O)O (stereo not given) | 7.95% (inactive)
9 | Cc1ccc(S(=O)(=O)Nc2ccc3nc(C)oc3c2)cc1 | -18.1% (inactive)
10 | CC(NC(=O)NCCCl)c1cccc2ccccc12 (stereo not given) | -1.25% (inactive)
11 | CN(C)C(=S)Oc1ccc([N+](C)(C)C)cc1 | 3.55% (inactive)
12 | CSc1cc(/C=C/c2ccccc2)ccc1N | 1.5% (inactive)
13 | Cc1ccc(N=Cc2ccc(C(N)=S)cc2)cc1 | 21.3% (inactive)
14 | CC(NC(=O)CN)C(=O)O (stereo not given) | -8.55% (inactive)
15 | NC1CCCCC1N.O=NN1CCCCCC1(P(=O)([O-])[O-])P(=O)([O-])[O-].[Na+].[Pt+2] | 20% (inactive)
16 | Clc1ccc2cc(Cl)c3ccccc3c2c1 | -24.4% (inactive)
17 | CC1(C)OC2OC(C3CC3)C(O)C2O1 (stereo not given) | 4.75% (inactive)
18 | CCOC(=O)NCc1cccc2ccccc12 | -2.7% (inactive)
19 | CCOC(=O)/C=C/n1c2ccccc2c(=O)c2cc(OC)ccc21 | -13.6% (inactive)
20 | OC(C/C(=N\Nc1ccccc1)c1ccc(F)cc1)(C(F)(F)F)C(F)(F)F | 98.8% (active)
21 | O=C(O)CCCCC1CCCC1 | 8.3% (inactive)
22 | COc1cccc(CCC(=O)O)c1 | -9.75% (inactive)
23 | Cc1ccc(N=C=C(c2ccc(Cl)cc2)c2ccc(Cl)cc2)cc1 | 64.4% (inactive)
24 | CCC1NC(N=Nc2ccc([N+](=O)[O-])cc2)(P(=O)(OC(C)C)OC(C)C)OC1=O (stereo not given) | -43.5% (inactive)
25 | CC1CSC(=S)N1C(=O)N1C(=S)SCC1C (stereo not given) | -56.8% (inactive)

Row | Structure (SMILES) | growth inhibition
26 | CCCC(=O)N(CC)CC | -8.6% (inactive)
27 | O=C(O)c1cccc2c1C1CCC2c2cccc(C(=O)O)c21 | 0.95% (inactive)
28 | C(=C(c1ccccc1)c1ccccc1)=C(c1ccccc1)c1ccccc1 | 12.9% (inactive)
29 | CC(=O)Oc1cc(Oc2c(OC(C)=O)cc(Oc3c(OC(C)=O)cc(OC(C)=O)c(OC(C)=O)c3OC(C)=O)cc2OC(C)=O)cc(OC(C)=O)c1OC(C)=O | 3.1% (inactive)
30 | NC(=O)NC(NC(=O)NC(NC(N)=O)c1ccco1)c1ccco1 (stereo not given) | 15.4% (inactive)
31 | Clc1nc(Cl)c2ncn(C3CCCO3)c2n1 (stereo not given) | -10% (inactive)
32 | COC(=O)C1CCCCC1C(=O)OC (stereo not given) | -14% (inactive)
33 | CC(C)(C)NO | -0.85% (inactive)
34 | CN1CCN(CCN2C(=O)c3ccccc3C2=O)CC1 | 2.65% (inactive)
35 | COc1cc2ccc3c4cc(OC)c(OCc5ccccc5)cc4cnc3c2cc1OC | 0.45% (inactive)
36 | Cc1ccc(O)c(C(=O)c2ccc(Cl)c(Cl)c2)c1 | 13.9% (inactive)
37 | CC(C)c1sc([S-])n[n+]1-c1ccccc1 | -0.65% (inactive)
38 | Cc1cc(C)[n+](C)c(/C=C/c2ccc([N+](=O)[O-])cc2)n1 | 6.95% (inactive)
39 | COc1ccc(NC(C)=O)cc1Br | -40.5% (inactive)
40 | Nc1nc(N)nc(-c2ccccc2NC(=O)c2ccccc2N)n1 | 14.3% (inactive)
41 | CN(C)CCCN(c1nc2cc(Cl)ccc2o1)c1nc2cc(Cl)ccc2o1 | 17.1% (inactive)
42 | CC(C)=CCCC(C)C=O (stereo not given) | -41.2% (inactive)
43 | COc1ccc(Cc2coc3ccccc3c2=O)cc1 | 7.35% (inactive)
44 | O=C(NCCCl)Nc1cccc2c1CCC2 | -0.7% (inactive)
45 | COc1cccc(C2c3cc4c(cc3OC(C)(O)C2C)OCO4)c1OC (stereo not given) | 4.05% (inactive)
